# In PubChem BioAssay AID686979 (National Center for Advancing Translational Sciences (NCATS), 2013):
# In all, about 420,000 compounds went through this assay and about 50,000 (12%) were called active. Another 26% or so got no clear call; they are omitted. The sample holds actives, similar compounds and a random draw of the others, so the mix is not that of the screen. Unmarked numbers belong to inactive results. The call rests on the fitted dose curve; in most records, active means well fitted inhibition curve with a large enough effect; inconclusive means small, poorly fitted or top-dose-only effect; inactive means flat fitted curve, though single readings scatter.
# Assay: qHTS for Inhibitors of human tyrosyl-DNA phosphodiesterase 1 (TDP1): qHTS in cells in presence of CPT; further: nearly all actives have a fitted effect of over 55% in size
# Details: chicken DT40 Tdp1-/-;hTDP1 cells + 20 nM CPT, ATP luminescence, 48 h; series mostly up to 46.2 µM; activity change, negative = growth inhibition: at the top concentration
# Procedure, shortened: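 Cell growth measured by CellTiter-Glo luminescence after a minimum 48 h, 37 C compound exposure with 20 nM CPT in Tdp1-knockout DT40 cells stably expressing hTDP1, seeded 400/well; qHTS titration format.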
# On the % scale 0 is the no-effect control and ±100 the full control effect; potency means the concentration at half of the fitted maximal effect.
SMILES,"activity change, negative = growth inhibition",Potency
CCCCCCNCCn1cnc2c(N)ncnc21,4.28%,–
O=C(COC(=O)c1cccnc1Cl)NC12CC3CC(CC(C3)C1)C2,-1.45%,–
COc1ccc(Cl)cc1NC(=O)CN(C)CC(=O)Nc1ccc2c(c1)OCO2,-29.4%,–
O=C(NCCCN1CCCCC1)c1ccc2c(c1)NC(=O)C(N1CCOCC1)S2 (stereo unspecified),-21.2%,–
CN(C(=O)COC(=O)Cn1cnc2c1c(=O)n(C)c(=O)n2C)C1(C#N)CCCCC1,-11.2%,–
CCC(C)Cn1c(O)cc2nn(-c3nc4ccccc4s3)c(=O)c-2c1C (stereo unspecified),–,14.6 µM (active)
CC(=O)N1c2ccc(S(=O)(=O)NCCC(=O)N(C)C3CCCCC3)cc2CC1C (stereo unspecified),–,10.3 µM (active)
COc1ccccc1C(=O)NCCC(=O)NN1C(=O)NC2(CCCCC2)C1=O,0.64%,–
COc1ccccc1C(=O)Nn1c(-c2cccs2)nc2ccccc2c1=O,–,18.4 µM (active)
COC(=O)c1ccc(S(=O)(=O)N2CCc3ccccc3C2)cc1,3.02%,–
O=S(=O)(c1cccc(-c2nnc3n2CCCCC3)c1)N1CCOCC1,-17.9%,–
CCCn1c2ccccc2c2cnn(CC(=O)NCCCOC(C)C)c(=O)c21,–,23.1 µM (active)
Cc1ccc2[nH]c(=O)c(CC=C(Cl)Cl)c(C)c2c1,-6%,–
O=C(NNC(=S)Nc1ccc(F)cc1)[C@H]1C[C@@H]1c1ccccc1,-0.703%,–
Cn1cnc(S(=O)(=O)N2C[C@@H](O)COC[C@@H]3O[C@H](CC(=O)NC4CCC4)CC[C@H]32)c1,1.21%,–
CC(=O)NCCC(=O)Nc1cc(S(=O)(=O)N2CCCCC2)ccc1Oc1cccc(C)c1,-10.8%,–
COc1ccccc1C(=O)N[C@@H]1c2ccccc2C2(CCN(C(=O)c3csnn3)CC2)[C@H]1OC,-8.07% [at 9.04 µM],–
COc1ccc(CCn2c(=N)c(C(=O)NCC3CCCO3)cc3c(=O)n4cccc(C)c4nc32)cc1OC (stereo unspecified),–,5.17 µM (active)
COc1cc(CN2CCC(C(N)=O)CC2)ccc1OCc1ccccc1,-6.41%,–
CCOc1ccc(NC(=O)c2cc(C)nc3ccccc23)cc1,9.45%,–
COc1ccc(-c2cnc3c(c2)C(=O)N([C@H](C)CO)C[C@@H](C)[C@H](CN(C)Cc2ccccc2)O3)cc1,–,14.6 µM (active)
C[C@H](CO)N1C[C@H](C)[C@@H](CN(C)C(=O)C2CCCCC2)OCc2cnnn2CCCC1=O,-22.6%,–

SMILES,"activity change, negative = growth inhibition",Potency
CC(=O)Nc1ccc(NC(=O)[C@@H](NC(=O)c2cccc(C)c2)C(C)C)cc1,6.73%,–
Cc1ccc(OC(=O)c2c(C)nn(-c3ccccc3)c2C)cc1,4.83%,–
c1ccc2c(CNn3cnnc3)cccc2c1,-4.07%,–
CC(=O)c1cccc(NC(=O)COc2ccc(S(=O)(=O)N3CCOCC3)cc2)c1,-18.5%,–
O=C1c2oc3ccccc3c(=O)c2C(c2cccc(O)c2)N1c1ccccn1 (stereo unspecified),–,20.6 µM (active)
O=C(c1ccc(Br)cc1)N(Cc1cccs1)c1ccc(F)cc1,-0.898%,–
NC(=O)c1ncc(C(F)(F)F)cc1Oc1ccc(F)cc1,0.776%,–
Cc1ccc(S(=O)(=O)N2CCN(c3ccccc3)CC2)cc1C,4.16%,–
Cc1ccc(N2C(=O)CC(NCc3ccc4c(c3)OCO4)C2=O)cc1Cl (stereo unspecified),2.01%,–
C[C@H](NC(=O)c1nc[nH]c1C(=O)NCC(=O)OC(C)(C)C)c1ccccc1,19.7%,–
CCOC(=O)CSC1=N/C(=C/c2ccc(-n3cncn3)cc2)C(=O)N1C(C)=O,–,20.6 µM (active)
COc1cc(C(=O)OCC(=O)NC23CC4CC(CC(C4)C2)C3)cc(OC)c1OC,–,29.1 µM (active)
Cc1cc(F)ccc1NC1(c2ccccc2)C(=O)c2ccccc2C1=O,3.73%,–
O=S(=O)(c1ccc(-c2ccno2)s1)N1CCCCC1,-29.3%,–
COc1ccc(CNC(=O)COC(=O)c2c(C)nn(-c3ccccc3)c2C)cc1OC,-1.35%,–
N#C/C(=C(/O)COC(=O)COc1ccc(Cl)cc1)c1nc2ccccc2[nH]1,–,4.11 µM (active)
COc1ccc(CCNC(=O)COC(=O)Cc2cc(OC)c(OC)c(OC)c2)cc1,-2.97%,–
CS(=O)(=O)c1ccc(Cl)c(NC(=O)COC(=O)c2ncc(Cl)c(Cl)c2Cl)c1,0.632%,–
CCOC(=O)c1[nH]c(C)c(CCC(=O)NCc2ccccc2C)c1C,-16.7%,–
COc1ccc(N(CC(=O)Nc2cc(OC)cc(OC)c2)S(=O)(=O)c2c(C)n[nH]c2C)cc1,-29.6%,–
C=CCn1c(CNC(=O)c2ccco2)nnc1SCC(=O)c1ccc(OC)cc1,-26.5%,–
Cc1cc(-c2ccc(C)c(S(=O)(=O)N3c4ccccc4CC3C)c2)on1 (stereo unspecified),–,18.4 µM (active)

SMILES,"activity change, negative = growth inhibition",Potency
COCC1CCN(C(=O)c2ccc3oc(Cc4ccccc4)nc3c2)C1 (stereo unspecified),1.38%,–
CCCNC(=O)N1CCC(c2ccc3c(c2)OCO3)CC1,-2.65%,–
CCOC(=O)C(=CNc1cccc(C)n1)C(=O)OCC,-1.85%,–
Cc1ccc(OCCNC(=O)CNC(=O)c2ccc(C)c(C)c2)cc1,5.02%,–
Cc1cccc(NS(=O)(=O)c2ccc(-c3cnc(C4CC4)o3)cc2)c1,–,0.731 µM (active)
COc1ccccc1/C=C/C(=O)OCC(=O)NC1CCCCCC1,-22.8%,–
Cc1onc(-c2ccccc2Cl)c1C(=O)NCCn1ccc2ccccc21,-18.3%,–
O=C(Nc1ccc(O)cc1)c1ccc(NC(=O)c2ccco2)cc1,-8.54%,–
CNC(=O)/C(C#N)=C/c1c(F)cccc1Cl,–,11.6 µM (active)
CCCCN1C(=S)NC[C@@H]1C(C)CC (stereo partly specified),–,inactive
COc1ccc(NC(=O)CC2C(=O)NC3CCCCC3N2C(=O)c2ccc(F)cc2)cc1 (stereo unspecified),3.64%,–
C[C@@H]1CN([C@@H](C)CO)C(=O)c2cc(NS(C)(=O)=O)ccc2O[C@@H](C)CCCCO[C@H]1CN(C)C(=O)Nc1ccc2c(c1)OCO2,-18.7%,–
c1ccc(-n2cccc2)c(N2CCCCC2)c1,-16.6%,–
Nc1ccc(C(=O)OCC(=O)NC2CCS(=O)(=O)C2)cc1[N+](=O)[O-] (stereo unspecified),-10.4%,–
CCOn1c(SC(C)C)nc2ccccc2c1=O,-7.27%,–
CC(C)(C)Nc1c(-c2cccs2)nc2ccccn12,0.159%,–
O=Cc1c(N2CCN(c3cccc(Cl)c3)CC2)nc2ccccn2c1=O,-27.9%,–
COCCNC(=O)CSc1nc(N)c(NC(=O)c2ccco2)c(=O)[nH]1,3.53%,–
O=C(CN1C(=O)NC2(CCc3ccccc32)C1=O)NC1CCCCC1 (stereo unspecified),1.78%,–
COC(=O)c1ccccc1NC(=S)NC(=O)c1ccccc1F,-10.3%,–
Cc1cc(C(=O)NNC(=O)CCC2CCCCC2)c(C)o1,1.89%,–
CCN1C(=O)[C@H]2[C@@H](c3ccc(SC4CCCCC4)c(OC)c3)N[C@@](Cc3ccccc3)(C(=O)OC)[C@H]2C1=O,–,16.4 µM (active)

SMILES,"activity change, negative = growth inhibition",Potency
CCOc1cccc(C(=O)Nc2cnn(Cc3ccccc3)c2)c1,-15.9%,–
Cc1ccc2nc(-c3ccc(C)c(NC(=O)Cc4ccccc4)c3)oc2c1,-0.609%,–
COc1ccccc1-n1ccnc(SCC(=O)NC2CCCCC2)c1=O,-22.8%,–
CC1=Nc2cc(C(=O)N3CCC(C)CC3)ccc2Sc2ccc(Cl)cc21,–,14.6 µM (active)
COc1ccc(C(=O)CCC(=O)Nc2ccc(Cl)cc2)cc1,1.8%,–
Cc1cc(NC(=O)CSCC(=O)NC(C)c2ccccc2)no1 (stereo unspecified),-4.29%,–
Cc1cc(=O)n2[nH]c(-c3cccc(Cl)c3)cc2n1,–,18.4 µM (active)
CC(=O)NC(CC(=O)Nc1cccc(S(=O)(=O)N2CCCC2)c1)c1ccccc1 (stereo unspecified),-0.692%,–
COc1ccc(/C=C/CN2CCN(Cc3ccc(C)cc3)C(CCO)C2)cc1 (stereo unspecified),14.8%,–
COc1ccc(CCNc2cc(N3CCN(C(=O)c4ccccc4OC)CC3)ccc2[N+](=O)[O-])cc1OC,–,5.8 µM (active)
CCOC(=O)N1CCN(C(=O)CN(c2ccc(C)c(C)c2)S(=O)(=O)c2ccccc2)CC1,-6.33%,–
O=C(CC1C(=O)NCCN1CC(c1ccccc1)c1ccccc1)NCC1CCOCC1 (stereo unspecified),-13%,–
CCc1c(C)sc(NC(=O)C2c3ccccc3Oc3ccccc32)c1C(=O)OC(C)C,-13.5%,–
CCOc1ccc(S(=O)(=O)NCCSc2ccccc2)cc1,-6.71%,–
Brc1ccccc1C1Nc2cccc3cccc(c23)N1,-21.6%,–
COC(=O)C(C)n1cnc2c(nnn2-c2cccc(Cl)c2)c1=O (stereo unspecified),–,inactive
Cc1ccccc1N/N=C/c1ccc(N2CCOCC2)cc1,-18.7%,–
O=C1c2ccccc2NC(c2ccccc2O)N1NS(=O)(=O)c1ccccc1 (stereo unspecified),-5.28%,–
Nc1nnnn1/N=C/c1cccc(Br)c1,-3.42%,–
COc1ccc([N+](=O)[O-])cc1NC(=O)CC1SC(=Nc2cccc(C)c2C)N(/N=C(\C)c2ccc(C)cc2)C1=O (stereo unspecified),12.7%,–
COc1cc(OC)cc(C(=O)OCC(=O)Nc2ccc(F)cc2F)c1,10.6%,–
O=C(CSc1n[nH]c(-c2cccs2)n1)N1CCCCC1,0.0429%,–

SMILES,"activity change, negative = growth inhibition",Potency
Cc1cc(C(=O)N/N=C/c2ccccn2)c2ccccc2n1,1.01%,–
CCCCC(=O)N/N=C(\C)CC(=O)Nc1cc(Cl)ccc1OC,-9.87%,–
CCOC(=O)N1CCN(S(=O)(=O)c2ccc(OC)cc2)CC1,0.194%,–
C[C@@H]1CN([C@@H](C)CO)S(=O)(=O)c2ccc(C#Cc3cccc(F)c3)cc2O[C@H]1CN(C)S(=O)(=O)c1cn(C)cn1,–,18.4 µM (active)
Cc1ccc(NC2CCCN(C(=O)CCC3(C)CC3)C2)cc1C (stereo unspecified),-24.4%,–
CCn1c(SCC(=O)N2CCCC2=O)nc2ccccc21,1.3%,–
O=C(OCCOCn1cc(Br)c(=O)[nH]c1=O)c1ccccc1,-4.36%,–
Cc1cc(C)cc(NS(=O)(=O)Cc2ccccc2)c1,14.9%,–
COc1cn(CC(=O)Nc2cccc(C)c2C)c(CN2CCCCC2)cc1=O,-3.13%,–
O=C(c1cccc(F)c1)N1CCC2(CCCN(Cc3ccncc3)C2)CC1,-20.6%,–
CCOc1ccc(C(=O)c2cn(Cc3ccccc3OC)c3ccc(F)cc3c2=O)cc1,–,16.4 µM (active)
CCC(=O)N1CCC(C(N)=O)(N2CCCCC2)CC1,8.22%,–
C=CCNC(=S)N/N=C/c1ccc(C)s1,–,4.61 µM (active)
Cc1cccc(OCC(=O)NC2CC(C)(C)NC(C)(C)C2)c1,8.74%,–
O=C(Cc1ccc(S(=O)(=O)N2CCOCC2)s1)NCCOc1ccccc1F,-23.9%,–
CCN(CC(=O)NCc1cccs1)C(=O)c1ccc(OC)c(S(=O)(=O)N2CCOCC2)c1,-0.26%,–
O=C(Nc1ccc(N2CCOCC2)c(Cl)c1)c1ccc(S(=O)(=O)N2CCOCC2)cc1,-19.1%,–
CCOC(=O)N1CCN(C(=O)C2CCN(c3ncnc4c3sc3cccc(F)c34)CC2)CC1,–,8.2 µM (active)
